# Results published in PMC11006913.
# Changes are numbered by the printed parent chain.
# Experiments:
# Assay in all cases: PBM; 200 nM protein, PBS
# Details in all cases: dsDNA, one strand shown
# HOXC9 [1] = target: HOXC9 (Homo sapiens, UniProt P31274 178-260, K195R)
# HOXC9 [2] = target: HOXC9 (Homo sapiens, UniProt P31274 178-260)
# HOXC9 [3] = target: HOXC9 (Homo sapiens, UniProt P31274 178-260, R193K)
# VAX1 [4] = target: VAX1 (Homo sapiens, UniProt Q5SQQ9 86-172)
# HOXC9 [5] = target: HOXC9 (Homo sapiens, UniProt P31274 178-260, R222W)
# VAX1 [6] = target: VAX1 (Homo sapiens, UniProt Q5SQQ9 86-172, T142I)
# VAX1 [7] = target: VAX1 (Homo sapiens, UniProt Q5SQQ9 86-172, K157R)
# VENTX = target: T1, VENTX (Homo sapiens, UniProt O95231 78-163)
# T1 sequence: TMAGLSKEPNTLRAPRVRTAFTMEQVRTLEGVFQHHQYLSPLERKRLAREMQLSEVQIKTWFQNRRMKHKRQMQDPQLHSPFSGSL
# SIX6 [8] = target: T2, SIX6 (Homo sapiens, UniProt O95475 114-200, H141N)
# T2 sequence: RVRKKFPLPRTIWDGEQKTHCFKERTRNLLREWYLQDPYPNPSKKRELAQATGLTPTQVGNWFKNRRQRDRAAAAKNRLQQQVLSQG
# SIX6 [9] = target: T3, SIX6 (Homo sapiens, UniProt O95475 114-200, L143I)
# T3 sequence: T2 sequence with N28H, L30I
# SIX6 [10] = target: T4, SIX6 (Homo sapiens, UniProt O95475 114-200, T165A)
# T4 sequence: T2 sequence with N28H, T52A
# SIX6 [11] = target: T5, SIX6 (Homo sapiens, UniProt O95475 114-200)
# T5 sequence: T2 sequence with N28H
# HOXB9 [12] = target: HOXB9 (Homo sapiens, UniProt P17482 171-250, T197M)
# HOXB9 [13] = target: HOXB9 (Homo sapiens, UniProt P17482 171-250)
# HOXB9 [14] = target: HOXB9 (Homo sapiens, UniProt P17482 171-250, R186Q)
# HOXB6 [15] = target: HOXB6 (Homo sapiens, UniProt P17509 132-218, K202E)
# HOXB6 [16] = target: HOXB6 (Homo sapiens, UniProt P17509 132-218)
# HOXB6 (Homo sapiens, UniProt P17509 132-218), sequence (P17509 132-218): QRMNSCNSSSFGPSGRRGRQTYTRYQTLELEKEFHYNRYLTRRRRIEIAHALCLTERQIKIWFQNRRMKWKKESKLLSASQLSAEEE
# HOXC9 (Homo sapiens, UniProt P31274 178-260, R222W), sequence (P31274 178-260 R222W): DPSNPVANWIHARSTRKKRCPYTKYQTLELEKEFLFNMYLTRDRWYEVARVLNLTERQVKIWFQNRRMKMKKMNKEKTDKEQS
# VAX1 (Homo sapiens, UniProt Q5SQQ9 86-172, K157R), sequence (Q5SQQ9 86-172 K157R): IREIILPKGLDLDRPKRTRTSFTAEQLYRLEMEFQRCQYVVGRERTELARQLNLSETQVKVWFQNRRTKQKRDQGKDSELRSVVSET
# HOXB6 (Homo sapiens, UniProt P17509 132-218, K202E), sequence (P17509 132-218 K202E): as the sequence (P17509 132-218) above, with K71E counted along it
# HOXC9 (Homo sapiens, UniProt P31274 178-260, K195R), sequence (P31274 178-260 K195R): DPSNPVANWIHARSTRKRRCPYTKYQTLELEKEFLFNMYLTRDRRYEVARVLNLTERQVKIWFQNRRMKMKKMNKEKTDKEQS
# HOXC9 (Homo sapiens, UniProt P31274 178-260, R193K), sequence (P31274 178-260 R193K): as the sequence (P31274 178-260 R222W) above, with R16K, W45R counted along it
# VAX1 (Homo sapiens, UniProt Q5SQQ9 86-172, T142I), sequence (Q5SQQ9 86-172 T142I): as the sequence (Q5SQQ9 86-172 K157R) above, with T57I, R72K counted along it
# HOXC9 (Homo sapiens, UniProt P31274 178-260), sequence (P31274 178-260): as the sequence (P31274 178-260 R222W) above, with W45R counted along it
# VAX1 (Homo sapiens, UniProt Q5SQQ9 86-172), sequence (Q5SQQ9 86-172): as the sequence (Q5SQQ9 86-172 K157R) above, with R72K counted along it
# HOXB9 (Homo sapiens, UniProt P17482 171-250), sequence (P17482 171-250): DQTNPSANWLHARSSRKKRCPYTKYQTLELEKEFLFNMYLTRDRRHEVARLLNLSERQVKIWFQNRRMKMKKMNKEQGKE
# HOXB9 (Homo sapiens, UniProt P17482 171-250, T197M), sequence (P17482 171-250 T197M): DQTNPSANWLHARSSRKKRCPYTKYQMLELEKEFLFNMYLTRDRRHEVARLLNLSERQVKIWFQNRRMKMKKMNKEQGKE
# HOXB9 (Homo sapiens, UniProt P17482 171-250, R186Q), sequence (P17482 171-250 R186Q): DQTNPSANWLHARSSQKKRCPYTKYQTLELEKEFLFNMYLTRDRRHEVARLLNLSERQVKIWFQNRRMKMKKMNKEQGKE
sequence,measurement,setting,value
CCAGCGCA,binding signal,HOXC9 [1],"9.45 upbm affinity estimate (log intensity, higher = more binding, comparable within an allelic series)"
same,binding signal,HOXC9 [2],"9.65 upbm affinity estimate (log intensity, higher = more binding, comparable within an allelic series)"
same,binding signal,HOXC9 [3],"9.5 upbm affinity estimate (log intensity, higher = more binding, comparable within an allelic series)"
same,binding signal,VAX1 [4],"7.28 upbm affinity estimate (log intensity, higher = more binding, comparable within an allelic series)"
same,binding signal,HOXC9 [5],"9.6 upbm affinity estimate (log intensity, higher = more binding, comparable within an allelic series)"
same,binding signal,VAX1 [6],"7.16 upbm affinity estimate (log intensity, higher = more binding, comparable within an allelic series)"
same,binding signal,VAX1 [7],"7.39 upbm affinity estimate (log intensity, higher = more binding, comparable within an allelic series)"
CAGCCAGG,binding signal,HOXC9 [1],"9.53 upbm affinity estimate (log intensity, higher = more binding, comparable within an allelic series)"
same,binding signal,VENTX,"8.23 upbm affinity estimate (log intensity, higher = more binding, comparable within an allelic series)"
same,binding signal,SIX6 [8],"9.06 upbm affinity estimate (log intensity, higher = more binding, comparable within an allelic series)"
same,binding signal,SIX6 [9],"9.03 upbm affinity estimate (log intensity, higher = more binding, comparable within an allelic series)"
same,binding signal,HOXC9 [2],"9.58 upbm affinity estimate (log intensity, higher = more binding, comparable within an allelic series)"
same,binding signal,SIX6 [10],"9.02 upbm affinity estimate (log intensity, higher = more binding, comparable within an allelic series)"
same,binding signal,HOXC9 [3],"9.41 upbm affinity estimate (log intensity, higher = more binding, comparable within an allelic series)"
same,binding signal,SIX6 [11],"9.07 upbm affinity estimate (log intensity, higher = more binding, comparable within an allelic series)"
same,binding signal,HOXC9 [5],"9.62 upbm affinity estimate (log intensity, higher = more binding, comparable within an allelic series)"
GCCAGCCC,binding signal,HOXC9 [1],"9.67 upbm affinity estimate (log intensity, higher = more binding, comparable within an allelic series)"
same,binding signal,SIX6 [8],"9.06 upbm affinity estimate (log intensity, higher = more binding, comparable within an allelic series)"
same,binding signal,SIX6 [9],"8.94 upbm affinity estimate (log intensity, higher = more binding, comparable within an allelic series)"
same,binding signal,HOXC9 [2],"9.67 upbm affinity estimate (log intensity, higher = more binding, comparable within an allelic series)"
same,binding signal,SIX6 [10],"9.01 upbm affinity estimate (log intensity, higher = more binding, comparable within an allelic series)"
same,binding signal,HOXC9 [3],"9.67 upbm affinity estimate (log intensity, higher = more binding, comparable within an allelic series)"
same,binding signal,SIX6 [11],"8.98 upbm affinity estimate (log intensity, higher = more binding, comparable within an allelic series)"
same,binding signal,VAX1 [4],"7.02 upbm affinity estimate (log intensity, higher = more binding, comparable within an allelic series)"
same,binding signal,HOXC9 [5],"9.62 upbm affinity estimate (log intensity, higher = more binding, comparable within an allelic series)"
same,binding signal,VAX1 [6],"7.2 upbm affinity estimate (log intensity, higher = more binding, comparable within an allelic series)"
same,binding signal,VAX1 [7],"7.16 upbm affinity estimate (log intensity, higher = more binding, comparable within an allelic series)"
AATAATTG,binding signal,HOXB9 [12],"9.89 upbm affinity estimate (log intensity, higher = more binding, comparable within an allelic series)"
same,binding signal,HOXB9 [13],"11.3 upbm affinity estimate (log intensity, higher = more binding, comparable within an allelic series)"
same,binding signal,HOXB9 [14],"11.1 upbm affinity estimate (log intensity, higher = more binding, comparable within an allelic series)"
CGACGCGA,binding signal,VENTX,"8.03 upbm affinity estimate (log intensity, higher = more binding, comparable within an allelic series)"
GCCAGCGA,binding signal,VENTX,"8.16 upbm affinity estimate (log intensity, higher = more binding, comparable within an allelic series)"
GCCGGCGA,binding signal,VAX1 [4],"6.87 upbm affinity estimate (log intensity, higher = more binding, comparable within an allelic series)"
same,binding signal,VAX1 [6],"7.22 upbm affinity estimate (log intensity, higher = more binding, comparable within an allelic series)"
same,binding signal,VAX1 [7],"7.26 upbm affinity estimate (log intensity, higher = more binding, comparable within an allelic series)"
CTCTCCAG,binding signal,VAX1 [4],"7 upbm affinity estimate (log intensity, higher = more binding, comparable within an allelic series)"
same,binding signal,VAX1 [6],"7.16 upbm affinity estimate (log intensity, higher = more binding, comparable within an allelic series)"
same,binding signal,VAX1 [7],"7.01 upbm affinity estimate (log intensity, higher = more binding, comparable within an allelic series)"
AGAGGACC,binding signal,HOXB6 [15],"9.07 upbm affinity estimate (log intensity, higher = more binding, comparable within an allelic series)"
same,binding signal,HOXB6 [16],"8.88 upbm affinity estimate (log intensity, higher = more binding, comparable within an allelic series)"
CACGGCGG,binding signal,HOXB6 [15],"9.01 upbm affinity estimate (log intensity, higher = more binding, comparable within an allelic series)"
same,binding signal,HOXB6 [16],"8.99 upbm affinity estimate (log intensity, higher = more binding, comparable within an allelic series)"
TAATTGTA,binding signal,HOXB6 [15],"10 upbm affinity estimate (log intensity, higher = more binding, comparable within an allelic series)"
CAGGCCGG,binding signal,HOXB6 [15],"8.91 upbm affinity estimate (log intensity, higher = more binding, comparable within an allelic series)"
same,binding signal,HOXB6 [16],"8.84 upbm affinity estimate (log intensity, higher = more binding, comparable within an allelic series)"
CAGTGCCG,binding signal,VAX1 [4],"7.15 upbm affinity estimate (log intensity, higher = more binding, comparable within an allelic series)"
same,binding signal,VAX1 [6],"7.27 upbm affinity estimate (log intensity, higher = more binding, comparable within an allelic series)"
same,binding signal,VAX1 [7],"7.09 upbm affinity estimate (log intensity, higher = more binding, comparable within an allelic series)"
